Source: PubChem BioAssay AID624405 (Broad Institute, 2012)
The campaign covered roughly 1,900 compounds. About 250 (13%) were called active. Not shown: some 4% with an inconclusive outcome. A selection follows. Measured potencies and affinities stand elsewhere. Unmarked numbers belong to inactive results.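 Rule for the calls: active = fitted curve reaches 40% rescue activity at or below the top valid dose, in every test run; inconclusive = test runs disagree, some active and some inactive; inactive = every run misses the threshold or moves the wrong way.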

test: rescue of simvastatin-induced ATP loss – cell-based, C2C12 myotubes, ATP luminescence, cherry pick, dose response (AID 624405); details: 48 h, scaled: DMSO wells 0, geranylgeraniol wells 100; series mostly up to 19.5 µM; rescue activity (ATP increase): at the top concentration;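 note: myotubes are challenged with simvastatin at 10 µM to lower ATP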

| Structure (SMILES) | rescue activity (ATP increase) |
| --- | --- |
| C[C@@H]1CN([C@@H](C)CO)C(=O)c2cc(C3=CCCCC3)cnc2O[C@@H]1CN(C)C(=O)C1CCOCC1 | 16.4% |
| O=C(COC(=O)CNC(=O)c1ccc(Br)o1)Nc1ccc2c(c1)OCCO2 | 20.8% |
| COc1ccc(C(=O)N2CCc3cc(OC)c(OC)cc3C2)cc1OC | 14.1% |
| COc1ccc(C(=O)N2CCN(C(=O)c3cc(OC)c(OC)c(OC)c3)CC2)cc1 | -13.4% |
| N#Cc1cc2c(nc1SCC(=O)N1CCCCC1)CCCCC2 | 7.11% |
| CC(C)(C)C(=O)Nc1ccccc1N1CCN(C(=O)c2ccc(Cl)cc2)CC1 | 47.4% |
| C[C@@H]1CN([C@H](C)CO)C(=O)c2cc(NC(=O)C3CCCCC3)ccc2O[C@H]1CN(C)Cc1ccc(Cl)c(Cl)c1 | -1.86% [at 21 µM] |
| C[C@H]1CN([C@@H](C)CO)C(=O)Cc2cc(NC(=O)Cc3cn(C)c4ccccc34)ccc2O[C@@H]1CN(C)Cc1ccc(Cl)c(Cl)c1 | 28.9% |
| C[C@H](CO)N1C[C@H](C)[C@@H](CN(C)Cc2ccc(Cl)c(Cl)c2)Oc2ccc(NC(=O)c3ccncc3)cc2CC1=O | 24.4% |
| C[C@@H]1CN([C@H](C)CO)C(=O)Cc2cc(NC(=O)Nc3ccc(F)cc3)ccc2O[C@H]1CN(C)Cc1ccc(Cl)c(Cl)c1 | 21.5% [at 21 µM] |
| C[C@@H]1CN([C@H](C)CO)C(=O)Cc2cc(NC(=O)Cc3cn(C)c4ccccc34)ccc2O[C@@H]1CN(C)Cc1ccc(Cl)c(Cl)c1 | 28.1% |
| C[C@@H]1CN([C@@H](C)CO)C(=O)Cc2cc(NC(=O)C3CCCCC3)ccc2O[C@H]1CN(C)Cc1ccc(-c2ccccc2)cc1 | 38.7% |
| C[C@H](CO)N1C[C@H](C)[C@@H](CN(C)Cc2ccc(Cl)c(Cl)c2)Oc2ccc(NC(=O)NC3CCCCC3)cc2CC1=O | 17.5% |
| C[C@@H]1CN([C@@H](C)CO)C(=O)c2cc(NC(=O)C3CCCCC3)ccc2O[C@@H]1CN(C)Cc1ccc(Cl)c(Cl)c1 | -5.83% [at 21 µM] |
| COc1ccc(S(=O)(=O)Nc2ccc3c(c2)C(=O)N([C@@H](C)CO)C[C@H](C)[C@@H](CN(C)S(=O)(=O)c2ccc(F)cc2)OCCCC[C@@H](C)O3)cc1 | 17.1% |
| C[C@@H]1CCCCO[C@H](CN(C)C(=O)Nc2cccc3ccccc23)[C@H](C)CN([C@@H](C)CO)C(=O)c2cc(NC(=O)Nc3ccc4c(c3)OCO4)ccc2O1 | 16.8% |
| COc1cccc(S(=O)(=O)N(C)C[C@@H]2Oc3ncc(C#CCC(C)C)cc3C(=O)N([C@@H](C)CO)C[C@H]2C)c1 | 4.75% |
| CC(=O)Nc1cc(-c2nn(C)c(=O)c3ccccc23)ccc1N1CCOCC1 | 33.7% |
| C[C@@H]1CCCCO[C@H](CN(C)C(=O)C2CCCCC2)[C@H](C)CN([C@H](C)CO)C(=O)c2cc(NS(=O)(=O)c3ccccc3)ccc2O1 | 26.7% |
| COc1ccc(CC(=O)Nc2ccc(-c3cn4ccccc4n3)cc2)cc1 | -1.98% |
| C[C@@H]1CN([C@@H](C)CO)C(=O)Cc2cc(NC(=O)C3CCCCC3)ccc2O[C@H]1CN(C)Cc1ccc(Oc2ccccc2)cc1 | 17.8% |
| C[C@@H]1CN([C@@H](C)CO)C(=O)Cc2cc(NC(=O)C3CC3)ccc2O[C@H]1CN(C)Cc1ccc(Oc2ccccc2)cc1 | 26.8% |
| CCCCNc1ncnc2c1cnn2Cc1ccc(Cl)cc1 | -49% |
| COCCCn1c(SCC(=O)NCc2ccco2)nc2sc3c(c2c1=O)CCC3 | 29.6% |
| O=C(CCn1c(SCC(=O)NCc2ccco2)nc2ccccc2c1=O)NCCc1ccccc1 | 38.7% |

| Structure (SMILES) | rescue activity (ATP increase) |
| --- | --- |
| COc1ccc(OCC(=O)Nc2nnc(S(=O)(=O)N3CCCCCC3)s2)cc1 | -8.53% |
| Cc1cnc(C(=O)Nc2nccs2)cn1 | -34% |
| CCN(CC)S(=O)(=O)c1cccc(-c2nnc(SCC(=O)NCCC3=CCCCC3)n2N)c1 | 5.05% |
| CCN(C(C)=O)c1cccc2ccccc12 | -3.21% |
| CC1CCN(S(=O)(=O)c2ccc(NC(=O)c3ccco3)cc2)CC1 | 3.41% |
| CCC1CCCCN1S(=O)(=O)c1ccc(NC(=O)C2CCN(C(=O)c3ccco3)CC2)cc1 (stereo not given) | -13.4% |
| CCC(C)NS(=O)(=O)c1ccc(NC(=O)C2CCN(C(=O)c3ccco3)CC2)cc1 (stereo not given) | -1.8% |
| CC1CCCN(S(=O)(=O)c2ccc(NC(=O)C3CCN(C(=O)c4ccco4)CC3)cc2)C1 (stereo not given) | 10.1% |
| C[C@@H]1CCCCO[C@@H](CN(C)C(=O)Nc2cccc3ccccc23)[C@H](C)CN([C@H](C)CO)C(=O)c2cc(NC(=O)c3ccncc3)ccc2O1 | 32.2% |
| C[C@H]1CN([C@@H](C)CO)S(=O)(=O)c2ccc(-c3ccc(C(=O)N(C)C)cc3)cc2O[C@@H]1CN(C)C(=O)Cc1ccccn1 | 32.9% |
| CCOc1ncnc2c1[nH]c1ccccc12 | 13.5% |
| COc1ccc(CN(C)C[C@@H]2Oc3ccc(NC(=O)CCC(F)(F)F)cc3CC(=O)N([C@H](C)CO)C[C@H]2C)cc1 | 27.9% [at 21 µM] |
| COc1ccc(S(=O)(=O)Nc2ccc3c(c2)C(=O)N([C@H](C)CO)C[C@H](C)[C@@H](CN(C)S(=O)(=O)c2ccc(F)cc2)OCCCC[C@@H](C)O3)cc1 | 25.5% |
| O=C(O)CCC(=O)OCC1CCCCC1 | -4.14% |
| CC(C)NC(=O)Cn1c(=O)n(CC(=O)N2CCCCC2)c(=O)c2sccc21 | -3.24% |
| C[C@H]1CN([C@@H](C)CO)C(=O)c2cc(C#CC3CC3)cnc2O[C@@H]1CN(C)S(C)(=O)=O | 2.75% |
| C[C@@H]1CN([C@H](C)CO)C(=O)c2cc(NS(C)(=O)=O)ccc2O[C@@H](C)CCCCO[C@@H]1CN(C)S(=O)(=O)c1ccc(Cl)cc1 | 15.7% |
| O=c1c2c([nH]c3ccc(Br)cc13)CCCC2 | -17.7% |
| O=C(CCn1cccc1)NC1CCCc2ccccc21 (stereo not given) | 9.33% |
| Cc1ccc(CN(C(=O)c2ccco2)C(C(=O)NC2CCCC2)c2ccc(N3CCOCC3)cc2)cc1 (stereo not given) | 0.628% |
| COc1ccc(NC(=O)Nc2ccc3c(c2)C(=O)N([C@H](C)CO)C[C@H](C)[C@@H](CN(C)Cc2ccc(C(F)(F)F)cc2)OCCCC[C@H](C)O3)cc1 | 14% |
| Cc1ccc(S(=O)(=O)N(C)C[C@@H]2Oc3c(NC(=O)Nc4ccccc4)cccc3C(=O)N([C@@H](C)CO)C[C@@H]2C)cc1 | 36.3% |
| Cc1ccc(S(=O)(=O)N(C)C[C@@H]2Oc3c(NC(=O)Nc4ccccc4)cccc3C(=O)N([C@H](C)CO)C[C@H]2C)cc1 | -25.3% |
| Cc1ccc(S(=O)(=O)N(C)C[C@@H]2Oc3c(NC(=O)Nc4ccccc4)cccc3C(=O)N([C@H](C)CO)C[C@@H]2C)cc1 | 33.4% |
| C[C@@H]1CN([C@H](C)CO)C(=O)c2cccc(NC(=O)Nc3ccccc3)c2O[C@@H]1CN(C)S(=O)(=O)c1ccccc1 | 26.7% |
